Among all 410,000 compounds or so, about 2,000 (0.49%) were called active. Where a call stands in place of a potency, no number is given. Another 8% or so got no clear call; they are omitted. This is one part of a sample in which actives are shown more often than they occur. Calls follow the shape of the full dose curve; tested in HEK293 reporter line.
assay: qHTS Assay for Foot and Mouth Disease Virus Antivirals: Primary Screen against the MLPCN compound library; conditions: FMDV antiviral cell-based qHTS; series mostly up to 57.9 µM; also: nearly all actives have a fitted effect of over 55% in size
Potency is read from the fitted curve at half-maximal effect.

SMILES	Potency
CC(=O)N1CC=C2C(C#N)=C(N)C(C#N)(C#N)C(CCc3ccccc3)C2C1 (stereo not given)	inactive
COc1ccc(CCCc2nnc(SCC(=O)Nc3cccc(C)c3)o2)cc1	inactive
COc1cccc(-c2cc(C(=O)NC3CC3)c3ccccc3n2)c1	inactive
COc1ccc(NC(=O)c2cc(-c3ccccn3)nc3ccccc23)cc1S(=O)(=O)N(C)C	inactive
Cc1ccc(C)c(Nc2cc(C)nc3ccccc23)c1	inactive
NC(=O)COc1ccccc1/C=C1/SC(=O)N(CC(=O)N2CCc3ccccc3C2)C1=O	inactive
N/C(=N\N=C\c1ccc2c(c1)OCO2)c1nonc1N	17.8 µM (active)
CCOC(=O)c1ccc(N2C=C(C(=O)OC)C(c3ccc(OC)c(O)c3)C(C(=O)OC)=C2)cc1	inactive
COC(=O)c1c(C)oc(C)c1S(=O)(=O)NCC1CC1	inactive
CC(C)[C@@H](C(=O)N1CCN(Cc2ccc3c(c2)OCO3)CC1)n1nnc2ccccc2c1=O	inactive
Cc1nc2ccccc2c2oc(C(=O)N3CC(C)CC(C)C3)cc12 (stereo not given)	inactive
O=C(Nc1ccc2c(c1)OCCO2)c1cccc2nc3ccccc3nc12	inactive
CCOc1ccccc1CNC(=O)CSc1n[nH]c(-c2ccccc2)n1	inactive
CC(C)NC(=S)NN(c1ccccc1)c1ccccc1	inactive
CC1CC(C)CN(S(=O)(=O)c2ccc(C(=O)Nc3sccc3C(N)=O)cc2)C1 (stereo not given)	8.91 µM (active)
CN(CCOc1ccc(Cl)cc1)CC(=O)Nc1ccc(OC(F)(F)F)cc1	inactive
C=CCn1c(SCC(=O)Nc2cccnc2Cl)nnc1-c1ccccc1F	inactive
CCN(CC)CCNC(=O)c1nn(-c2ccc(Cl)cc2)c2c1CCc1cc(OC)ccc1-2	inactive
Cc1ccc(C(=O)OCC(=O)Nc2ccc(C)c(S(=O)(=O)N3CCCCC3)c2)c(O)c1	inactive
Cc1ccc2[nH]c(C(=O)N3CCCCC3)cc2c1	inactive
CC1c2cc3c(cc2CCN1C(=O)c1ccc(C(F)(F)F)cc1)OCCCO3 (stereo not given)	inactive
COc1ccc(C(=O)NCC(=O)N2CCN(C(=O)c3ccco3)CC2)cc1[N+](=O)[O-]	inactive
O=C(N/N=C/c1ccc2ncccc2c1)c1ccco1	14.1 µM (active)
Cc1ccc(C)c(N2CCN(C(=O)CCS(=O)(=O)c3ccc4c(c3)NC(=O)CO4)CC2)c1	12.6 µM (active)
Clc1ccc(-c2cn3cc(Br)ccc3n2)cc1Cl	14.1 µM (active)

SMILES	Potency
CN1/C(=C\C(=O)CSc2nnc(N)s2)C(C)(C)c2ccccc21	inactive
Cc1[nH]n(-c2ccc(F)cc2)c(=O)c1/C=N/c1sc2c(c1C#N)CCCC2	inactive
COc1ccc(Nc2ccc(N3C(=O)CC(C)C3=O)cc2[N+](=O)[O-])cn1 (stereo not given)	inactive
Cc1ccc(Cl)cc1NC(=O)c1cc2ccccc2cc1O	inactive
CC(=O)c1sc(NC(=O)c2cc(-c3ccccc3)nn2-c2ccccc2)nc1C	inactive
COc1ccccc1S(=O)(=O)Cc1ccc(C(=O)NCc2ccc3c(c2)OCO3)o1	inactive
Cc1cc2oc(C(=O)NC3CCS(=O)(=O)C3)cc(=O)c2cc1C (stereo not given)	inactive
COc1ccc(CCNc2nc(-c3ccc(OC)c(OC)c3)cc(C(F)(F)F)n2)cc1OC	inactive
O=C(Nc1cccc(Cl)c1N1CCOCC1)c1cc([N+](=O)[O-])ccc1N1CCOCC1	inactive
Cc1ccc(-c2ccc(=O)n(Cc3cc(C)ccc3C)n2)cc1	inactive
CC(C)c1ccc(NC(=O)c2cc(S(=O)(=O)N(C)C3CCCCC3)ccc2F)cc1	inactive
COC(CNC(=O)C1CCN(S(=O)(=O)c2cccc3nsnc23)CC1)OC	inactive
Cc1ccc(S(=O)(=O)Nc2c(C)cc([N+](=O)[O-])cc2C)cc1	inactive
COc1ccc(CN2CCN(Cc3ccc(C(F)(F)F)cc3)CC2)c(OC)c1	inactive
Cc1ccccc1-c1ccnc2c(-c3ccc(F)cc3)c(C)nn12	28.2 µM (active)
CC(C)(C)NC(=O)c1ccc(COc2ccc(Cl)cc2Cl)o1	inactive
Cc1cc(C(=O)Nc2nc(C)c(C(=O)N(C)C)s2)ccc1[N+](=O)[O-]	15.8 µM (active)
CCOC(=O)c1ccccc1NC(=O)CN1CCC(n2nnc3cc(C(F)(F)F)ccc32)CC1	inactive
CCOC(=O)c1cc(C)n(CC2CCC(C(=O)Nc3ccc(OC)cc3)CC2)c1C (stereo not given)	inactive
O=C(CCCOc1ccc(Cl)cc1)NCC1CCCO1 (stereo not given)	inactive
CN(C)c1ccc(C(=O)N2CCCC(CCC(=O)N3CCN(c4ccccn4)CC3)C2)cc1 (stereo not given)	inactive
CC(=O)C1=C(c2ccc(F)cc2)N(C(C)=O)n2c(nnc2C2CCCCC2)S1	inactive
COc1ccc(-c2cc(C(F)(F)F)nc(N3CCN(C)CC3)n2)cc1OC	inactive
Cc1cc(=O)[nH]c(N/N=C/C2=C(N3CCOCC3)C(=C\c3ccc(Cl)cc3)/CC2)n1	inactive
Cc1ccc(OCCSc2nc3ccc(NC(=O)c4ccc(F)cc4)cc3s2)cc1	inactive

SMILES	Potency
COc1ccc(-c2cccc([C@H]3[C@@H]4C=CC[C@@H](C)[C@@H]4C(=O)N3Cc3ccccc3)c2)cc1	inactive
CC(=O)c1sc(NC(=O)C2CC(=O)N(Cc3ccccc3)C2)nc1-c1ccccc1 (stereo not given)	inactive
COc1ccc(/C=C/C(=O)Nc2ccccc2)cc1S(=O)(=O)N1CCOCC1	12.6 µM (active)
COc1ccc(-c2noc(CCCOc3ccccc3)n2)cc1OC	inactive
CCCCCCCCCCC[N+](C)(C)CC/C=C1/c2ccccc2Sc2ccc(Cl)cc21	inactive
Cc1ccc(C2=Nc3ccccc3NC(c3ccncc3)=N2)cc1	inactive
COc1cc(CNCc2ccccn2)ccc1OCc1ccccc1Cl	inactive
C[C@H](NC(=O)c1ccc(C(C)(C)C)cc1)C(=O)N1CCN(C/C=C/c2ccccc2)CC1	inactive
Cc1nn2c(=O)cc(COC(=O)c3ccc(C(C)(C)C)cc3)nc2s1	inactive
COc1ccc(C2C3C=CCC(c4cccc(-c5ccc(C)cc5)c4)C3C(=O)N2Cc2ccccc2)cc1Cl (stereo not given)	12.6 µM (active)
Cc1nn2cc(-c3ncc(C(F)(F)F)cc3Cl)cnc2c1Br	8.91 µM (active)
O=C(CN1CCN(S(=O)(=O)c2cc(C(F)(F)F)ccc2Cl)CC1)N1CCc2ccccc2C1	inactive
CCOC(=O)Cc1csc(NC(=O)COc2ccc(OC)cc2)n1	inactive
[N-]=[N+]=CC(=O)C(Cc1ccccc1)N1C(=O)c2ccccc2C1=O (stereo not given)	inactive
Cc1ccc(-c2csc(Nc3ccc(S(N)(=O)=O)cc3)n2)o1	inactive
CN(CC(=O)Nc1ccc(Cl)cc1)CC(=O)Nc1sc2c(c1C(N)=O)CCC2	inactive
COC(OC)c1ccnc(-c2ccc(OC(=O)c3ccc(F)cc3)cc2)n1	inactive
COc1ccc(C(=O)NNC(=O)c2ccccn2)cc1	inactive
O=C(/C=C/c1ccco1)N1CCN(C/C=C/c2ccccc2)CC1	inactive
COc1cccc(C(=O)Nc2cccc(OCc3cc(=O)n4cccc(C)c4n3)c2)c1	inactive
CCn1cc(C(=O)OCC(=O)OC2CC(C)CCC2C(C)C)c(=O)c2ccc(C)nc21 (stereo not given)	22.4 µM (active)
NC(=O)c1cccn(Cc2ccc(C(F)(F)F)cc2)c1=O	inactive
CCc1ccc2oc(-c3cc(N)ccc3Cl)nc2c1	17.8 µM (active)
COc1ccc(Nc2nc(N)nc(CN3CCN(c4ccccn4)CC3)n2)cc1	inactive
CCCCCC(=O)N1CC2(CC(c3cccc(NC(=O)COc4ccc(Cl)cc4)c3)=NO2)C[C@@H]1C(N)=O (stereo not given in full)	14.1 µM (active)

SMILES	Potency
COc1cc(-c2cc(NC=O)c3ncc(-c4cccc(C(F)(F)F)c4)n3c2)cc(OC)c1OC	inactive
Cc1cc(C(=O)C(=O)N(C)C)c(C)n1-c1ccc([N+](=O)[O-])cc1	inactive
COc1ccc2[nH]cc(CCNc3ncncc3-c3ccoc3)c2c1	22.4 µM (active)
CCOC1=C2CN(S(=O)(=O)c3ccc(C)cc3)[C@H](c3ccccc3)C[C@@H]2N(S(=O)(=O)c2ccc(C)cc2)[C@H](c2cccc(C)c2)C1	inactive
Cc1nn(-c2cccc(Cl)c2)c2c1C(c1ccncc1)C(C#N)=C(N)O2 (stereo not given)	inactive
Cc1oc(-c2nc3ccccc3n2C)cc1C(=O)c1ccccc1	17.8 µM (active)
FC(F)(F)c1nnc(-c2ccccc2)nc1Oc1ccc(Cl)cc1Cl	inactive
CCOC(=O)c1sc2ccc(S(=O)(=O)N3CCCCC3)cc2c1N	17.8 µM (active)
Cc1ccc(OC(=O)Cn2c(C(F)(F)F)nc3ccccc32)cc1	inactive
CC(=O)Nc1scc(C)c1-c1nc2ccccc2s1	inactive
COc1cc(/C=C2/CCc3ccccc3C2=O)cc(OC)c1OC	inactive
COc1ccccc1[C@]1(C)ON(c2ccccc2C(F)(F)F)C1=O	14.1 µM (active)
CC1=CN2C(=N)/C(=C/c3ccco3)C(=O)N=C2S1	12.6 µM (active)
CCCN1C(=O)c2cc(C(=O)Nc3ccccc3OC)ccc2C1Nc1ccccc1OC (stereo not given)	inactive
CC(=O)OC1CC2C(C)(C)C(O)CC[C@@]2(C)C2CC[C@@]3(C)C(c4ccoc4)OC(=O)C4OC43[C@]12C (stereo not given in full)	inactive
COc1ccccc1C(CNC(=O)c1ccc(-c2ccccc2Cl)o1)N1CCCC1 (stereo not given)	inactive
COc1ccc(CCNC(=S)N2CCC(C(=O)c3ccc(F)cc3)CC2)cc1OC	inactive
CCn1c(=O)c(C(=O)NCc2ccc(OC)c(OC)c2)c(O)c2ccccc21	inactive
Cc1cc(N2CCN(C(=O)c3ccco3)CC2)n2nc(-c3cccc(Cl)c3)cc2n1	22.4 µM (active)
O=C(OC(C(=O)Nc1ccc(Cl)cc1C(F)(F)F)c1ccccc1)c1c(Cl)cccc1Cl (stereo not given)	inactive
O=C(NCCC1=CCCCC1)c1ccc(F)cc1	14.1 µM (active)
CC(=O)c1ccc(N2CCN(C(=O)CCCCn3c(=O)[nH]c4ccsc4c3=O)CC2)cc1	inactive
O=C(Nc1ccc(N2CCOCC2)c(Cl)c1)c1c(F)c(F)c(F)c(F)c1F	inactive
Nc1ccc(-c2ccc(N)cc2C(F)(F)F)c(C(F)(F)F)c1	inactive
CCN1CCN(C(=O)C2CCN(c3nnc(C)c4c(C)n(-c5ccc(C)cc5)nc34)CC2)CC1	inactive

From PubChem BioAssay AID1347131 (National Center for Advancing Translational Sciences (NCATS), 2019)
